This is an account of results in PubChem BioAssay (EPA / NIEHS).

Where “and” joins values, the source holds several entries; their conditions need not be identical. Equal entries are not always repeated. Inconclusive results are not listed. Calls of active or inactive are those of the source. Rule for the calls, unless noted: active = hit-call score of the fitted dose curve at least 0.9, where 1 is the maximum; inconclusive = response in the unintended direction; inactive = score below 0.9.

For orientation: AC50 means the concentration giving half of the maximal activity seen.

Read-out in assay [1]: ABC Transporter (ABCB11), ABCB11 (gene 8647)
Description: CLD_ABCB11_48hr: CellzDirect (CLD) Gene Expression Assay for ABC Transporter (ABCB11) at 48 hours (AID 2283697). An outline of the steps: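 Induction of ABCB11 mRNA relative to 0.2% DMSO, measured at 48 h by qNPA chemiluminescence. Cultured human hepatocytes (two donors) received fresh dosing solutions at several concentrations on two consecutive days.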

Read-out in assay [2]: Cytochrome P450 2B6 (Homo sapiens) (UniProt P20813)
Description: CLD_CYP2B6_48hr: CellzDirect (CLD) Gene Expression Assay for xenobiotic metabolism (CYP2B6) at 48 hours (AID 2283699).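 Note: actives raise transcript level above DMSO so potency reflects induction.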 The gist of the method: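 CYP2B6 transcript induction, read by quantitative nuclease protection (S1 digestion, chemiluminescent detection) 48 h after dosing, is fitted upward against 0.2% DMSO. Cultured human liver primary cells, two donor preparations, received fresh chemical daily over multiple concentrations.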

Read-out in assay [3]: xenobiotic metabolism (CYP1A2), CYP1A2 (gene 1544)
Briefly: CLD_CYP1A2_48hr: CellzDirect (CLD) Gene Expression Assay for xenobiotic metabolism (CYP1A2) at 48 hours (AID 2283703). The gist of the method: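 Cytotoxicity was flagged yes/no from morphology, while CYP1A2 transcript induction was detected by qNPA chemiluminescence after a 48-hour exposure. Human primary hepatocyte cultures from separate donors received fresh dosing solutions daily over two days, with 0.2% DMSO as vehicle and baseline.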

Read-out in assay [4]: xenobiotic metabolism (CYP1A1), CYP1A1 (gene 1543)
Description: CLD_CYP1A1_48hr: CellzDirect (CLD) Gene Expression Assay for xenobiotic metabolism (CYP1A1) at 48 hours (AID 2283705). The gist of the method: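 CYP1A1 transcript measured by quantitative nuclease protection (chemiluminescent) 48 h after two daily treatments of human hepatocyte cultures, versus 0.2% DMSO. Morphology-based cytotoxicity flags accompany data; two donor preparations used.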

Read-out in assay [5]: glucuronosyltransferase (UGT1A1), UGT1A1 (gene 54658)
Description: CLD_UGT1A1_48hr: CellzDirect (CLD) Gene Expression Assay for glucuronosyltransferase (UGT1A1) at 48 hours (AID 2283709).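 Note: actives increase expression relative to DMSO so potency refers to induction.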 An outline of the steps: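 Quantitative nuclease protection assay (chemiluminescent) for UGT1A1 mRNA at 48 h in human hepatocyte cultures from two donors, redosed daily with fresh solutions. Induction fitted relative to 0.2% DMSO; phase-contrast morphology annotated cytotoxicity.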

Read-out in assay [6]: glucuronosyltransferase (UGT1A1), UGT1A1 (gene 54658)
Description: CLD_UGT1A1_24hr: CellzDirect (CLD) Gene Expression Assay for glucuronosyltransferase (UGT1A1) at 24 hours (AID 2283696). An outline of the steps: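 UGT1A1 transcript induction was measured by quantitative nuclease protection assay (chemiluminescence) in human hepatocyte cultures 24 h after daily fresh dosing, with 0.2% DMSO as vehicle and baseline.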

Read-out in assay [7]: Cytochrome P450 2C19 (Homo sapiens) (UniProt P33261)
Description: CLD_CYP2C19_48hr: CellzDirect (CLD) Gene Expression Assay for xenobiotic metabolism (CYP2C19) at 48 hours (AID 2283700).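 Note: fitted upward so actives raise CYP2C19 mRNA above the 0.2% DMSO vehicle.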 The gist of the method: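 CYP2C19 mRNA induction read by chemiluminescent quantitative nuclease protection assay after 48 h, with fresh compound added daily for two days to cultured human liver hepatocytes. Activity fitted upward against 0.2% DMSO vehicle.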

Read-out in assay [8]: HMG-CoA synthase (HMGCS2), HMGCS2 (gene 3158)
Briefly: CLD_HMGCS2_48hr: CellzDirect (CLD) Gene Expression Assay for HMG-CoA synthase (HMGCS2) at 48 hours (AID 2283711). An outline of the steps:
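mRNA induction read by qNPA chemiluminescence, 48 h after dosing. Cultured primary human liver cells (two donor preparations) received fresh compound daily over two days against 0.2% DMSO vehicle; morphology-based cytotoxicity noted alongside.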

Assay [9] in a line: STM_H9_CystineISnorm_perc: Stemina devTOX quickPredict H9 human embryonic stem cell (hESC)-based Assay for Cystine (CYSS) Metabolite Biomarker, Normalized (AID 2283713; active = hit-call score of the fitted dose curve at least 0.9, where 1 is the maximum; inactive = score below 0.9). The gist of the method:
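Cells are held undifferentiated and treated for 72h, receiving fresh medium with compound every 24h. Cystine secreted during the final day is quantified by UPLC-HRMS against a labeled spike-in, then expressed relative to the DMSO vehicle median.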

A short description of assay [10]: STM_H9_OrnCyssISnorm_ratio: Stemina devTOX quickPredict H9 human embryonic stem cell (hESC)-based Assay for Ornithine (ORN):Cystine (CYSS) Ratio (AID 2283714). An outline of the steps: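 UPLC-HRMS of spent media: ORN/CYSS ratio of internal-standard-normalized percentages, DMSO (0.1%) baseline. Pluripotent H9 hESCs, 72h exposure, daily re-dosing with fresh media; last 24h media collected.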

Assay [11] in a line: CEETOX_H295R_MTT_cell_viability: Viability Assessment in the CeeTox HT-H295R MTT Assay (AID 2283718; active = hit-call score of the fitted dose curve at least 0.9, where 1 is the maximum; inactive = score below 0.9;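 for AC50: curve fitted both ways so AC50 may mark viability loss or gain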). An outline of the steps: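 Human H295R adrenal cells, prestimulated 48 h with 10 uM forskolin, were exposed 48 h to chemicals in 0.1% DMSO. Viability was measured in the same wells by MTT (0.5 mg/ml, 4 h, 37 C), absorbance 570/650 nm, as percent of controls.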
Assay [12] is described as follows: Tanguay_ZF_120hpf_ActivityScore_legacy: (Legacy) Oregon State University Tanguay Lab 120 Hour Post-fertilization zebrafish Assay Score for Activity (AID 2283742).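 For AC50: dechorionated Tropical 5D wild-type zebrafish embryos held singly per well.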 An outline of the steps: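 Dechorionated 5D embryos, one per well, static exposure 6–120 hpf, 28C, sealed and dark; final DMSO 0.64% (vol/vol). Brightfield binary scoring of mortality plus 18 endpoints; gain-of-signal fit versus DMSO baseline.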

Read-out in assay [13]: Cytochrome P450 3A4 (Homo sapiens) (UniProt P08684)
Briefly: CLD_CYP3A4_48hr: CellzDirect (CLD) Gene Expression Assay for xenobiotic metabolism (CYP3A4) at 48 hours (AID 2283698). The gist of the method:
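CYP3A4 induction read by qNPA chemiluminescence after 48 h, with fresh dosing solutions on consecutive days, in cultured human hepatocytes (two donors). Vehicle 0.2% DMSO as baseline; microscopy-based cytotoxicity annotated yes/no alongside data.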

Read-out in assay [14]: alkyl and aryl transferase (GSTA2), GSTA2 (gene 2939)
Briefly: CLD_GSTA2_48hr: CellzDirect (CLD) Gene Expression Assay for alkyl and aryl transferase (GSTA2) at 48 hours (AID 2283708).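 Note: active means mRNA induction above DMSO vehicle baseline.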 The gist of the method:
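GSTA2 mRNA quantified by qNPA chemiluminescence in human primary hepatocyte lysates after 48 h of daily fresh chemical dosing. Increases fitted against 0.2% DMSO vehicle baseline; cytotoxicity from morphology annotated yes/no.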

Assay [15] can be described thus: ArunA_Migration_hNP: ArunA Biomedical's Oris Neuroprogenitor (hNP) Cell Migration Assay (AID 2283754). An outline of the steps: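 Readout is calcein-AM fluorescence (ex494/em517) of cells migrating into the detection zone, relative to DMSO. hNP1 cells (H9-derived) grown on Matrigel behind stoppers 16 h, then stoppers pulled and chemical applied 72 h; cytochalasin D as control.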

Assay [16] can be described thus: ArunA_Migration_hNC: ArunA Biomedical's Oris Neural Crest (hNC) Cell Migration Assay (AID 2283755). An outline of the steps:
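Calcein-AM fluorescence (ex494 nm/em 517 nm) in the stopper-defined detection zone quantifies migration of hNC cells after 72 h chemical exposure; 60,000 cells/well plated on Matrigel with LIF and bFGF, 16 h pre-incubation. DMSO baseline.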

The nature of assay [17]: ArunA_NOG_NucleusCount: ArunA Biomedical's Neurite Outgrowth (NOG) Assay for Nucleus Count (AID 2283756). An outline of the steps:
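Viable neuron count, from Hoechst nuclei passing size and intensity gates, imaged at 20x on differentiated H9-derived human neurons. Exposure lasted 48 h from seeding; activity was scored relative to DMSO.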

Sequence of Cytochrome P450 3A4 (Homo sapiens) (P08684 whole entry, looked up): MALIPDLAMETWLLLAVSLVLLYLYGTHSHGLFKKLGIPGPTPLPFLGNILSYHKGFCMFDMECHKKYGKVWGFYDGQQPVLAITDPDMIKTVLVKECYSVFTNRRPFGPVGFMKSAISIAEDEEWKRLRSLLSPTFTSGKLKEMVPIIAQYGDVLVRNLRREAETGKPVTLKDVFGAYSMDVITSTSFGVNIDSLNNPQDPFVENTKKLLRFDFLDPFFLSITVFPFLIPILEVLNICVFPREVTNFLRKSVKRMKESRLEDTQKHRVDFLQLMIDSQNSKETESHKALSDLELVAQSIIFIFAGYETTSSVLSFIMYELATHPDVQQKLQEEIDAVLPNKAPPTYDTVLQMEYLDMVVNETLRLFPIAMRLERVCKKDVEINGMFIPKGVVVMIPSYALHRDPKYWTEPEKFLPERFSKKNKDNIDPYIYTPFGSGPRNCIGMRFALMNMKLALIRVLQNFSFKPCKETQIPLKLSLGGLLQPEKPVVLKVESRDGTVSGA
Sequence of Cytochrome P450 2C19 (Homo sapiens) (P33261 whole entry, looked up): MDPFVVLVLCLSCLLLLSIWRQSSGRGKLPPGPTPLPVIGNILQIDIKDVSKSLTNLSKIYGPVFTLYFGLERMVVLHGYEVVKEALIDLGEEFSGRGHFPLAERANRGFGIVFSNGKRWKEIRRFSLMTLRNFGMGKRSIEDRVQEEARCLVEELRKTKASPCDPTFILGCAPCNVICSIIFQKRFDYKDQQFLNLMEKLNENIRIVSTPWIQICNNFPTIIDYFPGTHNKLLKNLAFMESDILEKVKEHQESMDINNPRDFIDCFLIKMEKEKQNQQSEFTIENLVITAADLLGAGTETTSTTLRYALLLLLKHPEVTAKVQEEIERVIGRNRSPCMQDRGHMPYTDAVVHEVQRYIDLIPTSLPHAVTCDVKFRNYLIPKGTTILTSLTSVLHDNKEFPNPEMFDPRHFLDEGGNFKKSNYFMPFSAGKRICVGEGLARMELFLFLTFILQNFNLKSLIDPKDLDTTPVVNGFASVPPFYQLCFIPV

For the compound `COC(=O)c1ccccc1S(=O)(=O)NC(=O)N(C)c1nc(C)nc(OC)n1`, the call in [1], in [2], in [3], in assay [4] and in assay [5] was inactive.

In the case of `Oc1ccc(Cl)cc1Cc1ccccc1`, the result in [6], in assay [1], in assay [2], in assay [7], in assay [8] and in [9] was inactive. For the same compound, the outcome in [10] and in assay [11] was inactive. Also, the half-maximal activity concentration (AC50) in assay [12] is 37.1 µM (active) and 23.4 µM (active) and 22.3 µM (active).

Regarding `COc1cc(OC)nc(NC(=O)NS(=O)(=O)c2cc(NC=O)ccc2C(=O)N(C)C)n1`, the compound was called inactive in [1], in assay [2], in assay [3], in assay [4] and in [5].

Regarding `CCOc1nc(NC)nc(NC(=O)NS(=O)(=O)c2ccccc2C(=O)OC)n1`, the compound was classed as inactive in assay [1], in [13], in [2] and in assay [5]. For the same compound, the figures for the AC50 in assay [3] and in [4] were 14.3 µM (active) and 20 µM (active), respectively.

For the compound `Clc1ccccc1-c1nnc(-c2ccccc2Cl)nn1`, the compound was classed as inactive in assay [1], in assay [5], in assay [8], in assay [11] and in assay [12]. Further, the AC50 in [13] was 6.89 µM (active); in [2], 3.08 µM (active); in assay [3] it was 20 µM (active); in assay [4], 9.05 µM (active).

Turning to `CC[C@H](C)[C@H]1O[C@]2(C=C[C@@H]1C)C[C@@H]1C[C@@H](C/C=C(\C)[C@@H](O[C@H]3C[C@H](OC)[C@@H](O[C@H]4C[C@H](OC)[C@@H](O)[C@H](C)O4)[C@H](C)O3)[C@@H](C)/C=C/C=C3\CO[C@@H]4[C@H](O)C(C)=C[C@@H](C(=O)O1)[C@]34O)O2` (tested in a mixture with another compound), the AC50 is 0.206 µM (active) in [1] and 8.55 µM (active) in [12]. Further, the compound was classed as inactive in assay [7], in [4] and in assay [11].

On to `CC(C)OC(=O)Nc1cccc(Cl)c1`, for which the AC50 in [13] is 36.3 µM (active); in [2], 20 µM (active); in [3], 2.46 µM (active); in [4], 5.09 µM (active); in [9], 11.1 µM (active); in [10], 11.7 µM (active). For the same compound, in assay [12], the AC50 was 39.2 µM (active). The call in assay [7] and in [11] was inactive.

Turning to `O=C(O)C(F)(F)C(F)(F)C(F)(F)C(F)(F)C(F)(F)C(F)(F)C(F)(F)F`, the compound was classed as inactive in assay [6], in assay [2], in assay [7], in assay [3], in assay [9] and in assay [12]. Moreover, the figures for the AC50 in assay [13], in [4] and in assay [8] were 3.97 µM (active), 0.0776 µM (active) and 35.5 µM (active), respectively.

In the case of `O=C(Nc1ccccc1)Nc1cnns1`, the call in assay [1], in assay [13], in [7] and in assay [12] was inactive. Besides, the AC50 in [2] is 5.63 µM (active); in assay [3], 3.38 µM (active); in [4], 20 µM (active); in assay [9] it was 58.7 µM (active); in assay [10], 58.3 µM (active); in [11] it was 65.5 µM (active).

As for `Cc1cc(C)nc(NC(=O)NS(=O)(=O)c2ccccc2C(=O)OC2COC2)n1`, the call in [1], in assay [2], in assay [7], in assay [3] and in assay [8] was inactive.

For `CCS(=O)(=O)c1cccnc1S(=O)(=O)NC(=O)Nc1nc(OC)cc(OC)n1`, the call in assay [1], in assay [2], in assay [3], in assay [14] and in [11] was inactive. For the same compound, the values for the concentration at half-maximal activity (AC50) in assay [13] and in assay [4] were 20 µM (active) and 2.37 µM (active), respectively.

For the compound `O=S(=O)(O)C(F)(F)C(F)(F)C(F)(F)C(F)(F)C(F)(F)C(F)(F)C(F)(F)C(F)(F)F`, the call in assay [6], in assay [13], in assay [2], in assay [3], in [4] and in assay [5] was inactive. Further, the compound was called inactive in [8], in assay [9], in [10], in assay [15] and in assay [16]. Also, the concentration at half-maximal activity (AC50) in assay [17] was 0.649 µM (active).
